# Test results from PubChem BioAssay AID1159580 (chemical genetic matrix, 2015).
# Hit rate of the full screen: of about 5,500 compounds, about 2,000 (36%) were called active. Inconclusive results (about 18%) are left out. Some of the results follow. Unmarked numbers belong to inactive results. Cut-off read from the data, not from the text of the source: active = normalized growth mostly below about 0.91 (no sharp cut-off); inconclusive = no clear call, values can overlap the other calls; inactive = mostly above about 0.92.
# Test: chemical genetic growth profiling, strain panel (AID 1159580);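 note: tested at 20 µM; growth read once vehicle control cultures reached saturation at 30 °C; 1 = growth at the plate median or of vehicle wells; lower values mean less growth of the strain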
# Conditions: S. cerevisiae deletion strains, growth OD
# [1] = locus YAL013W, strain DEP1, stronger effect = lower value
# [2] = locus YBR229C, strain ROT2, stronger effect = lower value
# [3] = locus YDL101C, strain DUN1, stronger effect = lower value
# [4] = locus YDR150W, strain NUM1, stronger effect = lower value
# [5] = locus YEL061C, strain CIN8, stronger effect = lower value
# [6] = locus YGR078C, strain PAC10, stronger effect = lower value
# [7] = locus YGR229C, strain SMI1, stronger effect = lower value
# [8] = locus YHR030C, strain SLT2, stronger effect = lower value
# [9] = locus YHR087W, strain rtc3, stronger effect = lower value
# [10] = locus YJR043C, strain POL32, stronger effect = lower value
# [11] = locus YJR075W, strain HOC1, stronger effect = lower value
# [12] = locus YLR039C, strain RIC1, stronger effect = lower value
# [13] = locus YLR058C, strain SHM2 (second series), stronger effect = lower value
# [14] = locus YLR085C, strain ARP6, stronger effect = lower value
# [15] = locus YLR262C, strain YPT6, stronger effect = lower value
# [16] = locus YML094W, strain GIM5, stronger effect = lower value
# [17] = locus YMR219W, strain ESC1, stronger effect = lower value
# [18] = locus YMR263W, strain SAP30, stronger effect = lower value
# [19] = locus YMR307W, strain GAS1, stronger effect = lower value
# [20] = locus YNL153C, strain GIM3, stronger effect = lower value
# [21] = locus YNL298W, strain CLA4 (second series), stronger effect = lower value
# [22] = locus YNL322C, strain KRE1, stronger effect = lower value
# [23] = locus YNR030W, strain Alg12, stronger effect = lower value
# [24] = locus YOL006C, strain TOP1, stronger effect = lower value
# [25] = locus YPL055C, strain LGE1, stronger effect = lower value
# [26] = locus YPL241C, strain CIN2, stronger effect = lower value
# [27] = locus YPR135W, strain CTF4, stronger effect = lower value
# [28] = locus YJL187C, strain SWE1, stronger effect = lower value
smiles,measurement,setting,value
Brc1ccc(-c2ccn[nH]2)s1,normalized growth,[1],0.978
same,normalized growth,[2],0.966
same,normalized growth,[3],0.971
same,normalized growth,[4],1.02
same,normalized growth,[5],0.938
same,normalized growth,[6],0.973
same,normalized growth,[7],0.955
same,normalized growth,[8],0.938
same,normalized growth,[9],0.993
same,normalized growth,[10],1
same,normalized growth,[11],0.971
same,normalized growth,"locus YKL190W, strain CNB1, stronger effect = lower value",0.949
same,normalized growth,[12],0.703 (active)
same,normalized growth,[13],0.963
same,normalized growth,[14],0.721 (active)
same,normalized growth,[15],0.67 (active)
same,normalized growth,[16],0.886
same,normalized growth,[17],0.968
same,normalized growth,[18],1.02
same,normalized growth,[19],0.953
same,normalized growth,"locus YNL128W, strain TEP1, stronger effect = lower value",0.94
same,normalized growth,[20],0.906 (active)
same,normalized growth,[21],0.936
same,normalized growth,[22],0.97
same,normalized growth,[23],0.939
same,normalized growth,[24],0.715 (active)
same,normalized growth,[25],1.07
same,normalized growth,[26],0.525 (active)
same,normalized growth,[27],0.789
CN(C)C=Nc1nnc(Sc2nc3c(Cl)cc(Cl)cc3s2)s1,normalized growth,"locus YAR019C, strain CDC15, stronger effect = lower value",0.959
same,normalized growth,"locus YBL105C, strain PKC1, stronger effect = lower value",0.969
same,normalized growth,"locus YBR135W, strain CKS1, stronger effect = lower value",0.973
same,normalized growth,"locus YBR136W, strain MEC1, stronger effect = lower value",0.968
same,normalized growth,"locus YBR160W, strain CDC28, stronger effect = lower value",0.977
same,normalized growth,"locus YDL017W, strain CDC7, stronger effect = lower value",0.976
same,normalized growth,"locus YDL028C, strain MPS1, stronger effect = lower value",0.975
same,normalized growth,[3],0.972
same,normalized growth,"locus YDL108W, strain KIN28, stronger effect = lower value",0.976
same,normalized growth,"locus YDL132W, strain cdc53, stronger effect = lower value",0.964
same,normalized growth,"locus YDL214C, strain PRR2, stronger effect = lower value",0.97
same,normalized growth,"locus YDR052C, strain DBF4, stronger effect = lower value",0.972
same,normalized growth,"locus YDR054C, strain cdc34, stronger effect = lower value",0.954
same,normalized growth,"locus YDR226W, strain ADK1, stronger effect = lower value",0.961
same,normalized growth,"locus YDR477W, strain SNF1, stronger effect = lower value",0.944
same,normalized growth,"locus YER123W, strain YCK3, stronger effect = lower value",0.953
same,normalized growth,"locus YER133W, strain GLC7, stronger effect = lower value",0.925
same,normalized growth,"locus YFL009W, strain cdc4, stronger effect = lower value",0.963
same,normalized growth,"locus YFL029C, strain CAK1, stronger effect = lower value",0.959
same,normalized growth,"locus YFR003C, strain YPI1, stronger effect = lower value",0.973
same,normalized growth,"locus YFR019W, strain FAB1, stronger effect = lower value",0.975
same,normalized growth,"locus YFR028C, strain CDC14, stronger effect = lower value",0.969
same,normalized growth,"locus YGR040W, strain KSS1, stronger effect = lower value",0.943
same,normalized growth,"locus YGR052W, strain FMP48, stronger effect = lower value",1
same,normalized growth,"locus YGR092W, strain DBF2, stronger effect = lower value",0.929
same,normalized growth,[8],1.11
same,normalized growth,"locus YHR079C, strain IRE1, stronger effect = lower value",0.946
same,normalized growth,"locus YHR082C, strain KSP1, stronger effect = lower value",1.07
same,normalized growth,"locus YHR205W, strain SCH9, stronger effect = lower value",1.01
same,normalized growth,"locus YIL147C, strain SLN1, stronger effect = lower value",0.964
same,normalized growth,"locus YJL095W, strain BCK1, stronger effect = lower value",0.937
same,normalized growth,"locus YJL128C, strain PBS2, stronger effect = lower value",0.944
same,normalized growth,"locus YJL157C, strain FAR1, stronger effect = lower value",0.941
same,normalized growth,"locus YJR016C, strain ILV3, stronger effect = lower value",0.967
same,normalized growth,"locus YJR066W, strain TOR1 (second series), stronger effect = lower value",0.924
same,normalized growth,"locus YJR066W, strain TOR1, stronger effect = lower value",1.01
same,normalized growth,"locus YKL048C, strain ELM1, stronger effect = lower value",1.01
same,normalized growth,"locus YKL067W, strain YNK1, stronger effect = lower value",0.958
same,normalized growth,"locus YKL101W, strain HSL1, stronger effect = lower value",1.01
same,normalized growth,"locus YKL193C, strain SDS22, stronger effect = lower value",0.968
same,normalized growth,"locus YKL203C, strain TOR2, stronger effect = lower value",0.96
same,normalized growth,"locus YLR113W, strain HOG1, stronger effect = lower value",0.964
same,normalized growth,"locus YLR133W, strain CKI1, stronger effect = lower value",0.968
same,normalized growth,"locus YLR403W, strain SFP1, stronger effect = lower value",0.924
same,normalized growth,"locus YML070W, strain DAK1, stronger effect = lower value",0.98
same,normalized growth,"locus YMR001C, strain CDC5, stronger effect = lower value",0.969
same,normalized growth,"locus YMR205C, strain PFK2 (second series), stronger effect = lower value",0.99
same,normalized growth,"locus YMR277W, strain FCP1, stronger effect = lower value",0.962
same,normalized growth,"locus YNL006W, strain LST8, stronger effect = lower value",0.969
same,normalized growth,"locus YNL020C, strain ARK1, stronger effect = lower value",0.966
same,normalized growth,"locus YNL161W, strain CBK1, stronger effect = lower value",0.967
same,normalized growth,"locus YNL183C, strain NPR1, stronger effect = lower value",0.995
same,normalized growth,"locus YNL207W, strain RIO2, stronger effect = lower value",0.959
same,normalized growth,"locus YNL222W, strain SSU72, stronger effect = lower value",0.97
same,normalized growth,"locus YNL307C, strain MCK1 (second series), stronger effect = lower value",0.979
same,normalized growth,"locus YOL078W, strain AVO1, stronger effect = lower value",0.973
same,normalized growth,"locus YOL136C, strain PFK27, stronger effect = lower value",0.984
same,normalized growth,"locus YOR061W, strain CKA2, stronger effect = lower value",0.944
same,normalized growth,"locus YOR119C, strain RIO1, stronger effect = lower value",1
same,normalized growth,"locus YOR231W, strain MKK1, stronger effect = lower value",0.954
same,normalized growth,"locus YOR329C, strain SCD5, stronger effect = lower value",0.968
same,normalized growth,"locus YPL031C, strain PHO85, stronger effect = lower value",0.9
same,normalized growth,"locus YPL153C, strain RAD53, stronger effect = lower value",0.913
same,normalized growth,"locus YPL204W, strain HRR25, stronger effect = lower value",0.903
same,normalized growth,"locus YPL209C, strain IPL1, stronger effect = lower value",0.975
same,normalized growth,"locus YPL256C, strain CLN2, stronger effect = lower value",1.1
same,normalized growth,"locus YPR025C, strain CCL1, stronger effect = lower value",0.971
same,normalized growth,"locus YPR106W, strain ISR1, stronger effect = lower value",0.98
same,normalized growth,"locus YPR111W, strain DBF20, stronger effect = lower value",0.957
same,normalized growth,"strain NNK1, stronger effect = lower value",0.974
same,normalized growth,"strain TSCII, stronger effect = lower value",0.957
CN(C)C=Nc1nnc(SCc2ccc(C(=O)Oc3ccc(F)cc3F)cc2)s1,normalized growth,[1],0.989
same,normalized growth,[2],1.05
same,normalized growth,[3],1.02
same,normalized growth,[4],0.939
same,normalized growth,[5],1.01
same,normalized growth,[6],1.01
same,normalized growth,[7],1.01
same,normalized growth,[8],0.931
same,normalized growth,[9],1.02
same,normalized growth,[28],1.01
same,normalized growth,[10],0.949
same,normalized growth,[11],1.03
same,normalized growth,[12],1.08
same,normalized growth,[13],1.01
same,normalized growth,[14],0.919
same,normalized growth,[15],1.04
same,normalized growth,[16],0.973
same,normalized growth,[17],1.01
same,normalized growth,[18],0.924
same,normalized growth,[19],0.915
same,normalized growth,[20],1.02
same,normalized growth,[21],1
same,normalized growth,[22],1.03
same,normalized growth,[23],0.989
same,normalized growth,[24],1.07
same,normalized growth,[25],0.855
same,normalized growth,[26],0.996
same,normalized growth,[27],0.926
CN(C)C=Nc1nnc(Sc2nc3cc(Cl)ccc3s2)s1,normalized growth,[1],0.939
same,normalized growth,[2],0.958
same,normalized growth,[3],0.977
same,normalized growth,[4],0.968
same,normalized growth,[5],0.93
same,normalized growth,[6],0.983
same,normalized growth,[8],0.631 (active)
same,normalized growth,[9],0.914
same,normalized growth,[28],0.938
same,normalized growth,[10],0.966
same,normalized growth,[11],0.974
same,normalized growth,[12],0.757 (active)
same,normalized growth,[13],0.969
same,normalized growth,[14],0.707 (active)
same,normalized growth,[15],0.826
same,normalized growth,[16],0.909
same,normalized growth,[17],0.932 (active)
same,normalized growth,[18],0.957
same,normalized growth,[20],0.962
same,normalized growth,[21],0.887
same,normalized growth,[22],0.987
same,normalized growth,[23],0.93
same,normalized growth,[24],0.71 (active)
same,normalized growth,[25],0.796 (active)
same,normalized growth,[26],0.848 (active)
same,normalized growth,[27],0.698
C[C@H](O)C(=O)C1=Nc2c(nc(N)[nH]c2=O)NC1,normalized growth,[1],0.952
same,normalized growth,"locus YAL040C, strain CLN3, stronger effect = lower value",0.966
same,normalized growth,"locus YCL061C, strain MRC1 (second series), stronger effect = lower value",0.983
same,normalized growth,"locus YDR363W, strain ESC2, stronger effect = lower value",0.952
same,normalized growth,"locus YER002W, strain NOP16, stronger effect = lower value",1.04
same,normalized growth,[6],0.998
same,normalized growth,[11],0.98
same,normalized growth,[18],0.983
same,normalized growth,[19],0.983
same,normalized growth,"locus YNL175C, strain NOP13, stronger effect = lower value",1.01
same,normalized growth,"locus YNL197C, strain WHI3, stronger effect = lower value",1.01
same,normalized growth,"locus YNL224C, strain SQS1, stronger effect = lower value",0.997
same,normalized growth,[22],0.955
same,normalized growth,"locus YOR083W, strain WHI5 (second series), stronger effect = lower value",0.996
same,normalized growth,[25],0.971
